Compound activity: PubChem BioAssay, National Center for Advancing Translational Sciences (NCATS)
VDR inh – Inhibitors of the vitamin D receptor (VDR): qHTS | Vitamin D3 receptor (Homo sapiens), P11473 | VDR-SRC2-3 peptide fluorescence polarization, 2 h | Potency, µM, inactives show max response, negative = inhibition, most hits filed as inhibitors | hit rate 0.93% among 400,000; also: potency is read from the fitted curve at half-maximal effect
Target sequence (P11473 whole entry, looked up): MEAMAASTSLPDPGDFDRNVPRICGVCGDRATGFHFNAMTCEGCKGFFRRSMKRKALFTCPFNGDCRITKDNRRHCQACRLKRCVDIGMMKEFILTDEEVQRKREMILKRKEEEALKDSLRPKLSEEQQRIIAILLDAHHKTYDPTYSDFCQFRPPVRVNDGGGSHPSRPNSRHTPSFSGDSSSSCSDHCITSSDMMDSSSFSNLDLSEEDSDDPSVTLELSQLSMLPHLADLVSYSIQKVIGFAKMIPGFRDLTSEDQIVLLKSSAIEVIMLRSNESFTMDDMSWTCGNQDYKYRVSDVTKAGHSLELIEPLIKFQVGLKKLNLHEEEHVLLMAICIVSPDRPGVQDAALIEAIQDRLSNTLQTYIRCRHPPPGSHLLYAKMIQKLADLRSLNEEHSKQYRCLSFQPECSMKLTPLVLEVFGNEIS
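The screen uses fluorescence polarization to detect compounds that interfere with recruitment of the SRC2-3 coactivator peptide to VDR; plates are read after 2 h at room temperature.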
PI4K2A block – qHTS for small molecular inhibitors of PI4K2A. Phosphatidylinositol 4-kinase type 2-alpha (Homo sapiens), Q9BTU6. AID 1346378, 2018. activity change, negative = inhibition, % at 76.9 µM. purified PI4K2A, ADP-Glo luminescence, 1 h; active compounds read low. hit rate 0.13% among 420,000; in the data active = activity change below about -50%; inconclusive = mostly about -30% to -49%;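 also: -100% = wells without enzyme as full effect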
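In this quantitative HTS, ADP production by PI4K2A was quantified luminescently after 1 h at ambient temperature; 100 microM adenosine served as plate-quality control.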
PLK1 PBD inh – qHTS for Inhibitors of PLK1-PDB (polo-like kinase 1 - polo-box domain): Primary Screen; Serine/threonine-protein kinase PLK1 (Homo sapiens), P53350; Plk1 PBD binding of FITC phosphopeptide, fluorescence polarization; Potency, µM, inactives show max response, negative = inhibition, most hits filed as inhibitors; hit rate 2.8% among 360,000; also: potency is read from the fitted curve at half-maximal effect; series mostly up to about 57 µM; nearly all actives have a fitted effect of over 65% in size
GCN5L2 inh – qHTS Assay for Inhibitors of GCN5L2; hit rate 0.21% among 390,000; GCN5L2 HAT assay, ThioGlo1 CoA-SH fluorescence; Potency, µM (doses to about 58.9 µM), without a hit: at the top dose activity change, negative = inhibition, hits mostly inhibitors; Histone acetyltransferase KAT2A (Homo sapiens), Q92830; also: potency is read from the fitted curve at half-maximal effect
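GCN5L2 (20nM final) in 50mM HEPES, 0.1mM EDTA pH 7.5, 0.01% Tween-20 was preincubated 15 min at room temperature with compound, then given ThioGlo1 (50uM), H3(1-25) peptide (75uM) and acetyl-CoA (70uM); CoA-thiol fluorescence (Ex340/Em540) was read at 0 and 20 min.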
GLS inhibitor – qHTS for Inhibitors of Glutaminase (GLS); GLS enzymatic activity, qHTS titration; hit rate 0.21% among 410,000; Glutaminase kidney isoform, mitochondrial (Homo sapiens), O94925; Potency, µM (doses to about 45.5 µM), without a hit: at the highest dose activity change, negative = inhibition, most hits filed as inhibitors; also: potency is read from the fitted curve at half-maximal effect
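Read-out is an Amplex red fluorescence increase coupled through glutamate oxidase and HRP, measured before and after 30 min room-temperature incubation. hKGA is in 45 mM KH2PO4 (pH 8.2) with 0.02% Tween-20; glutamine added as 1mM solution.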
* hit, by the source's call. Most compounds without a hit are left out; they make up all but 3.1% or so of the library. Unless noted, calls follow the shape of the dose curve; as a rule, active = well fitted curve in the direction sought with a large enough effect; inconclusive = small, poorly fitted or top-dose-only effect, or another doubt; inactive = no such curve, though single readings can be large; an effect the other way counts as inactive or inconclusive. Unless noted, % is scaled to controls: 0 for no effect and ±100 for the full control effect.

How did Cc1nc(N2CCCCC2)sc1C(=O)c1ccc(SCCO)c([N+](=O)[O-])c1 do in these assays?
VDR inh: inconclusive; PI4K2A block: 3; PLK1 PBD inh: 8.4µM*; GCN5L2 inh: -19%; GLS inhibitor: inconclusive

How did O=C(NCc1ccco1)C1CC(=O)N(c2ccc(O)cc2)C1 (stereo unspecified) do in these assays?
VDR inh: -19%; PI4K2A block: -2; PLK1 PBD inh: 3.4µM*; GCN5L2 inh: -3%; GLS inhibitor: -17%

How did CN(C)Cc1ccccc1-c1cc(NCc2ccccc2)ncn1 do in these assays?
VDR inh: -6%; GCN5L2 inh: -8%

How did CSc1cccc(NC(=O)c2nnn(CC(=O)Nc3cc(C)cc(C)c3)c2N)c1 do in these assays?
VDR inh: inconclusive; PI4K2A block: -5; PLK1 PBD inh: 13µM*; GCN5L2 inh: -7%; GLS inhibitor: inconclusive

What do the screens show for `Cc1cc(-c2n[nH]c(=S)n2N=Cc2ccc(-c3ccccc3)cc2)n[nH]1`?
PI4K2A block: -2

What do the screens show for `O=c1c2cc(F)ccc2sn1-c1ccccc1Cl`?
PI4K2A block: -5; PLK1 PBD inh: 2.7µM*; GLS inhibitor: inconclusive

Results for Cc1ccc(S(=O)(=O)N2CCOCC2)cc1NC(=O)COc1ccc(C(=O)c2ccccc2)cc1 ?
VDR inh: 89µM*; PI4K2A block: -4; PLK1 PBD inh: -8%; GCN5L2 inh: -3%; GLS inhibitor: 6%

What do the screens show for `CN(Cc1ccco1)c1ncncc1-c1cccnc1`?
VDR inh: 45µM*; GCN5L2 inh: -1%

Results for CSc1nsc2nc(=O)c(/C=C3\C=Nc4ccccc43)c(N)n12 ?
VDR inh: -16%; PI4K2A block: -6; PLK1 PBD inh: inconclusive; GCN5L2 inh: -2%; GLS inhibitor: inconclusive

Results for CC(C)(C)c1nn(-c2ccccc2)c2[nH]c(=O)c(CNc3ccc4c(c3)OCCO4)cc12 ?
VDR inh: 18%; PI4K2A block: -4; PLK1 PBD inh: -1%; GCN5L2 inh: 35µM*; GLS inhibitor: 16%

Results for COC(=O)[C@]12C[C@H](CC(=O)NCc3ccc(C)o3)C(=O)N(CCc3ccc(OC)c(OC)c3)C1=C[C@H](C1CCCC1)O[C@@H]2C ?
PI4K2A block: -3

What do the screens show for `CCOC(=O)C1(Cc2ccccc2)CCN(Cc2ccc(C(F)(F)F)cc2)CC1`?
PI4K2A block: 1

Results for O=C(COC(=O)CNS(=O)(=O)/C=C/c1ccccc1)Nc1cccc2ccccc12 ?
VDR inh: -1%; PI4K2A block: 2; PLK1 PBD inh: 5%; GCN5L2 inh: 2%; GLS inhibitor: 16%

What do the screens show for `O=Nc1nc2ncccn2c1-c1ccccc1`?
VDR inh: inconclusive; PI4K2A block: -5; PLK1 PBD inh: 7.5µM*; GLS inhibitor: 14%

How did COc1ccc2ccccc2c1/C=N/Nc1cccc(C(=O)O)c1 do in these assays?
VDR inh: -10%; PI4K2A block: -3; PLK1 PBD inh: inconclusive; GCN5L2 inh: -4%; GLS inhibitor: 7.9µM*

How did c1ccc(-c2noc(CN3CCN(c4cnccn4)CC3)n2)cc1 do in these assays?
VDR inh: -10%; PI4K2A block: -4; PLK1 PBD inh: 13µM*; GCN5L2 inh: -21%; GLS inhibitor: 0%

Results for Cc1nn(C2CCS(=O)(=O)C2)c(C)c1C=O (stereo unspecified) ?
VDR inh: inconclusive; PI4K2A block: 0; PLK1 PBD inh: 3.4µM*; GCN5L2 inh: -3%; GLS inhibitor: inconclusive

What do the screens show for `CC1(C)CC(=O)C=C(c2ccc(-c3ccccc3)cc2)C1`?
VDR inh: -11%; PI4K2A block: 2; PLK1 PBD inh: 2%; GCN5L2 inh: 2%; GLS inhibitor: 1%

Results for CC(=O)c1c(C)[nH]c(C(=O)/C(C#N)=C/c2cccc(C)c2)c1C ?
VDR inh: -24%; PI4K2A block: 3; PLK1 PBD inh: 6µM*; GCN5L2 inh: -2%; GLS inhibitor: 28%

Results for Cc1snc(SCC(=O)c2ccc(Cl)cc2)c1C#N ?
VDR inh: -25%; PI4K2A block: 3; PLK1 PBD inh: 21µM*; GCN5L2 inh: -1%; GLS inhibitor: 6%

How did COc1ccc(Cn2c(/C=C/c3ccccc3)nc3ccccc32)cc1 do in these assays?
VDR inh: -13%; PI4K2A block: -2; PLK1 PBD inh: -5%; GCN5L2 inh: -14%; GLS inhibitor: 1%

Results for O=C(/C=C/c1cccc(O)c1)c1cccnc1 ?
VDR inh: 56µM*; PI4K2A block: -17; PLK1 PBD inh: inconclusive; GCN5L2 inh: -6%; GLS inhibitor: 0%

Results for CCC/C(O)=C1\C(=O)CC(C)(C)CC1=Nc1ccccc1O ?
VDR inh: 79µM*; PI4K2A block: 5; PLK1 PBD inh: 13µM*; GCN5L2 inh: 2%; GLS inhibitor: -11%

Results for COc1ccc(C2C(C(=O)N3CCC(C)CC3)CC(=O)N2c2ccc(OC)cc2)cc1 (stereo unspecified) ?
PI4K2A block: -5

Results for Cc1cc2oc(=O)c(CC(=O)O)c(C)c2c2occ(C(C)(C)C)c12 ?
VDR inh: -21%; PI4K2A block: 4; PLK1 PBD inh: 30µM*; GCN5L2 inh: -12%; GLS inhibitor: -16%

How did CCCN1CNc2c(c(=O)[nH]c(=S)n2CCc2cc(OC)ccc2OC)C1 do in these assays?
VDR inh: -13%

Results for COc1cc(/C=C2/C(=O)NN(c3cccc(C)c3)C2=O)cc([N+](=O)[O-])c1O ?
VDR inh: -27%; PI4K2A block: -6; PLK1 PBD inh: inconclusive; GCN5L2 inh: 4%; GLS inhibitor: -29%

What do the screens show for `Nc1c(C(=O)Nc2ccccc2Br)sc2nc(-c3cccs3)ccc12`?
VDR inh: 0%; PI4K2A block: -3; GCN5L2 inh: -6%; GLS inhibitor: 16%

What do the screens show for `CCc1ccc(S(=O)(=O)/N=C2\C=C(NS(=O)(=O)c3ccccc3)C(=O)c3ccccc32)cc1`?
VDR inh: inconclusive; PI4K2A block: -50*; PLK1 PBD inh: 21µM*; GCN5L2 inh: inconclusive; GLS inhibitor: -2%

Results for Cc1cc(O)c(C=O)c2c1C(=O)Oc1c(CO)c(O)c3c(c1O2)C(O)OC3=O (stereo unspecified) ?
VDR inh: 18µM*; PI4K2A block: -85*; PLK1 PBD inh: 7.5µM*; GCN5L2 inh: 16µM*; GLS inhibitor: -22%

Results for CCc1nc(SCC(=O)NNC(=O)c2ccc(OC)cc2)c2ccccc2n1 ?
VDR inh: -18%; PI4K2A block: 1; PLK1 PBD inh: inconclusive; GCN5L2 inh: 0%; GLS inhibitor: 8.9µM*

Results for CCS(=O)(=O)c1oc(-c2ccc(F)cc2)nc1S(=O)(=O)c1ccc(Br)cc1 ?
VDR inh: inconclusive; PI4K2A block: 80; GCN5L2 inh: -11%; GLS inhibitor: -20%
